Measurements reported in PubChem BioAssay (NCI).
Where “and” joins values, the source holds several entries; their conditions need not be identical. Equal entries are not always repeated. About 79,000 compounds went through this panel and 15% of them were active in at least one assay; those are over-represented in the sample as a whole. Where a structure was tested more than once in an assay, its records may differ in their call. Calls of active or inactive are those of the source. Rule as the data show it: active = growth inhibition above about 70%; inactive = the rest.

How the values were obtained:
[1] = NCI Yeast Anticancer Drug Screen. Data for the sgs1 strain (AID 173);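 also: 0% = growth of vehicle-only control cultures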; conditions: S. cerevisiae sgs1 mutant, stronger effect = higher value
Summary of the method: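 A genetically defined yeast mutant is incubated with the test compound, and its growth is compared to that of the same strain given vehicle.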

[2] = NCI Yeast Anticancer Drug Screen. Data for the mlh1 rad18 strain (AID 175); conditions: S. cerevisiae mlh1 rad18 strain growth inhibition, stronger effect = higher value
Summary of the method: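 Steps: expose repair-defective yeast to compound; measure growth; express inhibition against vehicle-treated controls.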

[3] = NCI Yeast Anticancer Drug Screen. Data for the rad18 strain (AID 177); conditions: S. cerevisiae rad18 mutant growth inhibition, stronger effect = higher value
Summary of the method: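 Measured value is growth inhibition of a yeast strain bearing a DNA repair alteration, referenced to vehicle-treated cells.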

[4] = NCI Yeast Anticancer Drug Screen. Data for the rad52 strain (AID 147);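 also: 0% = growth of vehicle-treated control cultures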; conditions: S. cerevisiae rad52 mutant growth inhibition, stronger effect = higher value
Summary of the method: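 Here a repair-compromised yeast strain receives each compound; its growth is then quantified and normalised to vehicle-only controls.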

[5] = NCI Yeast Anticancer Drug Screen. Data for the wt1 strain (AID 149);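 also: 0% = growth of vehicle-treated wt1 cultures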; conditions: S. cerevisiae wt1 strain (SPY 50644) growth inhibition, stronger effect = higher value
Summary of the method: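 Readout: yeast growth inhibition, normalised to vehicle controls, in the wt1 strain exposed to test compounds.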

[6] = NCI Yeast Anticancer Drug Screen. Data for the rad50EPP+ strain (AID 151);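 also: 0% = growth of vehicle-treated control cultures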; conditions: S. cerevisiae rad50 mutant strain, stronger effect = higher value
Summary of the method: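 Read-out is yeast growth inhibition relative to vehicle; cells used were the rad50EPP+ strain.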

[7] = NCI Yeast Anticancer Drug Screen. Data for the rad50 strain (AID 155);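 also: 0% = growth of vehicle-only cultures of the same strain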; conditions: S. cerevisiae rad50 strain growth inhibition, stronger effect = higher value
Summary of the method: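 Compounds were tested on a yeast strain with an engineered DNA damage repair alteration; the reported value is growth inhibition normalised to vehicle treatment.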

[8] = NCI Yeast Anticancer Drug Screen. Data for the mec2-1 strain (AID 157); conditions: S. cerevisiae mec2-1 strain, stronger effect = higher value
Summary of the method: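 Using mec2-1 yeast: add compound, measure growth, express inhibition versus vehicle-treated cultures.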

[9] = NCI Yeast Anticancer Drug Screen. Data for the rad14 strain (AID 159);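 also: 0% = growth of vehicle-treated control cultures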; conditions: S. cerevisiae rad14 strain growth inhibition, stronger effect = higher value
Summary of the method: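 Compound-treated yeast with a defined DNA-repair lesion; growth inhibition normalised to vehicle-treated cultures.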

[10] = NCI Yeast Anticancer Drug Screen. Data for the sgs1 mgt1 strain (AID 161);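 also: 0% = growth of cultures given vehicle only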; conditions: S. cerevisiae sgs1 mgt1 strain, stronger effect = higher value
Summary of the method: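 This yeast growth screen uses a strain with defined DNA-repair lesions; compound-treated growth is compared with vehicle-treated growth.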

[11] = NCI Yeast Anticancer Drug Screen. Data for the CLN2oe strain (AID 163);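 also: 0% = growth of vehicle-only control cultures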; conditions: S. cerevisiae CLN2oe strain, stronger effect = higher value
Summary of the method: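 Whole-cell yeast growth assay. A strain engineered for altered cell-cycle control received compound, and inhibition relative to vehicle-treated cultures was recorded.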

[12] = NCI Yeast Anticancer Drug Screen. Data for the cln2 rad14 strain (AID 165);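 also: 0% = growth equal to vehicle treated cultures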; conditions: S. cerevisiae cln2 rad14 strain, stronger effect = higher value
Summary of the method: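 Yeast strain cln2 rad14, bearing defects in cell cycle control and DNA repair, serves as the test system; values reflect growth inhibition compared with vehicle.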

[13] = NCI Yeast Anticancer Drug Screen. Data for the bub3 strain (AID 167); conditions: S. cerevisiae bub3 mutant strain, stronger effect = higher value
Summary of the method: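 Growth of a checkpoint-deficient yeast mutant is measured after compound exposure. Values represent inhibition relative to vehicle.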

[14] = NCI Yeast Anticancer Drug Screen. Data for the wt2 strain (AID 169);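 also: 0% = growth of vehicle-treated yeast cultures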; conditions: S. cerevisiae wt2 strain growth inhibition, stronger effect = higher value
Summary of the method: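 Treated yeast vs. vehicle-treated yeast: growth inhibition determined.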

[15] = NCI Yeast Anticancer Drug Screen. Data for the mlh1 strain (AID 171);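 also: 0% = growth of vehicle-treated control cultures of the same strain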; conditions: S. cerevisiae mlh1 strain growth inhibition, stronger effect = higher value
Summary of the method: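 A yeast strain with a defined genetic lesion serves as the test organism. Cultures receive compound or vehicle, and growth is measured.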

[16] = at 5.0 µM (retest, dose inferred, filed as 0.5)
[17] = at 50.0 µM (retest, dose inferred, filed as 5.0)

Measured: growth inhibition

COC(=O)C1=C(C(=O)OC)C(C(=O)OC)C(C(=O)OC)C(C(=O)OC)(C(=O)OC)C(C(=O)OC)=C1C(=O)OC (stereo not drawn)
active: [2]; [17] 87%
inactive: [1]; at 3.7 µM -11% | [1]; at 11.0 µM -7% | [1]; at 33.0 µM 18% | [1]; at 100.0 µM 60% | [2]; [16] 26% | [2]; at 50.0 µM 67.4% | [3]; at 1.2 µM -20% | [3]; at 3.7 µM -21% | [3]; at 11.0 µM -5% | [3]; at 33.0 µM 17% | [3]; at 100.0 µM 51%

C#CCN(Cc1ccc2nc(N)[nH]c(=O)c2c1)c1ccc(C(=O)NC(CCC(=O)O)C(=O)O)cc1 (stereo not drawn)
active: [4]; at 33.0 µM 73% | [4]; at 100.0 µM 88% | [7]; at 50.0 µM 77.5% and 72.5% | [7]; at 100.0 µM 89% | [8]; at 33.0 µM 89% | [8]; [17] 92% and 98% | [8]; at 50.0 µM 92% and 89.9% | [8]; at 100.0 µM 92% | [13]; [17] 71% and 96% | [1]; at 100.0 µM 75%
46% (inactive) and 78% (active): [2]; [17]
62% (inactive) and 82% (active): [10]; [17]
17% (inactive) and 78% (active): [12]; [17]
inactive: [4]; at 1.2 µM 19% | [4]; at 3.7 µM 29% | [4]; at 11.0 µM 28% | [5]; at 1.2 µM 2% | [5]; at 3.7 µM 9% | [5]; at 11.0 µM 15% | [5]; at 33.0 µM 17% | [5]; at 100.0 µM 43% | [6]; at 1.2 µM 27% | [6]; at 3.7 µM 37% | [6]; at 11.0 µM 44% | [6]; at 33.0 µM 29% | [6]; at 100.0 µM 41% | [7]; at 1.2 µM 26% | [7]; at 3.7 µM 29% | [7]; [16] 12% and 1% | [7]; at 11.0 µM 26% | [7]; at 33.0 µM 69% | [8]; at 1.2 µM -9% | [8]; at 3.7 µM -6% | [8]; [16] 4% and -6% | [8]; at 11.0 µM 17% | [9]; at 1.2 µM -2% | [9]; at 3.7 µM 18% | [9]; at 11.0 µM 2% | [9]; at 33.0 µM 44% | [9]; at 100.0 µM 69% | [10]; [16] 20% and 3% | [10]; at 50.0 µM 67.4% and 35.9% | [11]; at 1.2 µM 3% | [11]; at 3.7 µM 6% | [11]; at 11.0 µM -14% | [11]; at 33.0 µM 1% | [11]; at 100.0 µM 28% | [12]; [16] 0% and 14% | [12]; at 50.0 µM 30.1% and 16.3% | [13]; at 1.2 µM -6% | [13]; at 3.7 µM -8% | [13]; [16] 12% and -11% | [13]; at 11.0 µM -18% | [13]; at 33.0 µM 3% | [13]; at 50.0 µM 63.9% and 36.5% | [13]; at 100.0 µM 43% | [14]; at 1.2 µM -9% | [14]; at 3.7 µM -9% | [14]; at 11.0 µM 11% | [14]; at 33.0 µM 21% | [14]; at 100.0 µM 28% | [15]; at 1.2 µM 14% | [15]; at 3.7 µM 14% | [15]; at 11.0 µM 19% | [15]; at 33.0 µM 41% | [15]; at 100.0 µM 55% | [1]; at 1.2 µM 24% | [1]; at 3.7 µM 35% | [1]; at 11.0 µM 36% | [1]; at 33.0 µM 64% | [2]; [16] 5% and -8% | [2]; at 50.0 µM 35% and 20.6% | [3]; at 1.2 µM -2% | [3]; at 3.7 µM -23% | [3]; at 11.0 µM -26% | [3]; at 33.0 µM 33% | [3]; at 100.0 µM 65%
67% (inactive) and 82% (active): [7]; [17]

CC(C)c1ccc(NC(=S)NC(=O)c2ccccc2)cc1
active: [13]; at 11.0 µM 78% | [13]; at 33.0 µM 86% | [13]; [17] 87% | [13]; at 50.0 µM 76% | [13]; at 100.0 µM 80%
inactive: [4]; at 1.2 µM -32% | [4]; at 3.7 µM -30% | [4]; at 11.0 µM -19% | [4]; at 33.0 µM 12% | [4]; at 100.0 µM 26% | [5]; at 1.2 µM -9% | [5]; at 3.7 µM -22% | [5]; at 11.0 µM 4% | [5]; at 33.0 µM 20% | [5]; at 100.0 µM 41% | [6]; at 1.2 µM -2% | [6]; at 3.7 µM 4% | [6]; at 11.0 µM 47% | [6]; at 33.0 µM 53% | [6]; at 100.0 µM 58% | [7]; at 1.2 µM -27% | [7]; at 3.7 µM -19% | [7]; [16] 10% | [7]; at 11.0 µM 1% | [7]; at 33.0 µM 31% | [7]; [17] 31% | [7]; at 50.0 µM 52% | [7]; at 100.0 µM 39% | [8]; at 1.2 µM -35% | [8]; at 3.7 µM -19% | [8]; [16] 0% | [8]; at 11.0 µM 4% | [8]; at 33.0 µM 23% | [8]; [17] 40% | [8]; at 50.0 µM 42% | [8]; at 100.0 µM 38% | [9]; at 1.2 µM -19% | [9]; at 3.7 µM 0% | [9]; at 11.0 µM -3% | [9]; at 33.0 µM 42% | [9]; at 100.0 µM 30% | [10]; [16] 2% | [10]; [17] 69% | [10]; at 50.0 µM 66.6% | [11]; at 1.2 µM -21% | [11]; at 3.7 µM -21% | [11]; at 11.0 µM -2% | [11]; at 33.0 µM 56% | [11]; at 100.0 µM 51% | [12]; [16] 17% | [12]; [17] 64% | [12]; at 50.0 µM 40.9% | [13]; at 1.2 µM 3% | [13]; at 3.7 µM 41% | [13]; [16] 42% | [14]; at 1.2 µM -25% | [14]; at 3.7 µM -26% | [14]; at 11.0 µM -6% | [14]; at 33.0 µM 46% | [14]; at 100.0 µM 37% | [15]; at 1.2 µM -11% | [15]; at 3.7 µM 2% | [15]; at 11.0 µM 29% | [15]; at 33.0 µM 60% | [15]; at 100.0 µM 56% | [1]; at 1.2 µM -23% | [1]; at 3.7 µM -16% | [1]; at 11.0 µM 15% | [1]; at 33.0 µM 50% | [1]; at 100.0 µM 55% | [2]; [16] 5% | [2]; [17] 59% | [2]; at 50.0 µM 34% | [3]; at 1.2 µM -28% | [3]; at 3.7 µM -28% | [3]; at 11.0 µM -17% | [3]; at 33.0 µM 3% | [3]; at 100.0 µM 26%
